The list is not random: actives were taken first. Their share in the collection is about 1.3%.
AmpC inh detg: blocks E. coli AmpC beta-lactamase in detergent assay | P00811 | AmpC hydrolysis of nitrocefin, absorbance 480 nm, 0.01% Triton | Potency, µM (highest dose often 114 µM), inactives show at the highest dose activity change, negative = inhibition, hits mostly inhibitors | hit rate 0.041% among 370,000 | AID 485294;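 further: 0% = no-compound wells and -100% = no-enzyme wells; nearly all actives have a fitted effect of over 25% in size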
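20 mM phosphate pH 7.0 + 0.01% (detergent screen) or 0.0001% Triton X-100; 5.3 nM AmpC reagent; cpd preinc 15 min RT; nitrocefin (800 uM stock) to start; A480 q20 s × 4 min; Activity was normalised to no-enzyme and no-compound control wells.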
AmpC inh no detg: AmpC beta-lactamase inhibition without detergent. P00811. AmpC nitrocefin hydrolysis, absorbance 480 nm, 0.0001% Triton. Potency, µM (doses to about 57.1 µM), for the others: top-dose activity change, negative = inhibition, usual class: inhibitors. hit rate 0.52% among 330,000. AID 485341;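 further: plate controls were no compound for no effect and no enzyme for full effect; nearly all actives have a fitted effect of over 20% in size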
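20 mM phosphate pH 7.0 + 0.01% (detergent screen) or 0.0001% Triton X-100; 5.3 nM AmpC reagent; cpd preinc 15 min RT; nitrocefin (800 uM stock) to start; A480 q20 s × 4 min; Activity was normalised to no-enzyme and no-compound control wells.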
LmPK inh: LmPK (Leishmania mexicana) enzyme inhibition | Q27686 | purified LmPK, Kinase-Glo ATP luminescence, 1 h | Potency, µM (series often up to 57.5 µM), for the others: top-dose activity change, negative = inhibition, usual class: inhibitors | hit rate 0.37% among 290,000 | AID 1721
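Pyruvate kinase activity monitored as ATP production (luciferase luminescence). Conditions: 0.1 nM enzyme, 0.5 mM PEP, 0.1 mM ADP, 1 h, RT; normalized against uninhibited and no-enzyme wells.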
AMA1-RON2 inh: disrupts binding of P. falciparum AMA1 to RON2; AlphaScreen AMA1-biotinylated RON2 peptide binding; Potency, µM (series often up to 58.2 µM), without a hit: at the highest dose activity change, negative = inhibition, usual class: inhibitors; hit rate 0.2% among 360,000; AID 720542;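 further: 0% = vehicle wells and -100% = peptide control; nearly all actives have a fitted effect of over 45% in size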
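AMA1 (3D7) with his tag at 25 nM final met compounds first, then biotinylated RON2 peptide at 25 nM; detection used donor plus acceptor beads, 10 µg/mL apiece, read by AlphaScreen after 30 min at room temperature.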
Giardia FBPA inh-1: inhibitors of Giardia lamblia fructose-1,6-bisphosphate aldolase; A8B2U2; purified Giardia FBPA; Potency, µM (titrated, usually from 59.6 µM), inactives show at the top dose activity, negative = inhibition, most hits filed as inhibitors; hit rate 0.71% among 290,000; AID 2451; further: nearly all actives have a fitted effect of over 55% in size
Target sequence (A8B2U2 whole entry, looked up): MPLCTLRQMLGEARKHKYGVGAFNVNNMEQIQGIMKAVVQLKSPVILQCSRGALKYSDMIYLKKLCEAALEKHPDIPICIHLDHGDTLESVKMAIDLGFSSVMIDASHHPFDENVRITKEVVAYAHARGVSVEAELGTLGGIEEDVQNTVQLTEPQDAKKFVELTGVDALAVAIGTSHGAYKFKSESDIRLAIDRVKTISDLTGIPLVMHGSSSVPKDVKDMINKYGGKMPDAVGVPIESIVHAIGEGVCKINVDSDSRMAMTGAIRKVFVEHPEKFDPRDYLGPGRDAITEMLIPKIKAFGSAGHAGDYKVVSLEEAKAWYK
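40 nM FBPA preincubated 10 min at RT with compound (up to 57.5 uM final), then substrate plus GAPDH/TPI/NAD/arsenate coupling and diaphorase/resazurin added. Fluorescence read after 20 min at RT, 525/598 nm.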
Giardia growth: blocks growth of Giardia lamblia trophozoites; Potency, µM (top dose mostly 57.5 µM), for inactives: at the top dose activity change, negative = inhibition, usual class: inhibitors; shares compounds with Giardia FBPA inh-1; hit rate 5% among 1,500; Giardia lamblia trophozoite growth inhibition; AID 2785;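 further: trophozoites exposed to compound for 48 h at 37 °C; nearly all actives have a fitted effect of over 70% in size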
Mammalian tox: mammalian cytotoxicity of Giardia aldolase inhibitor hits; shares compounds with Giardia FBPA inh-1; mammalian cell viability counter-screen, qHTS; Potency, µM (titrated, usually from 57.5 µM), without a hit: top-dose viability change, negative = toxicity, most hits filed as inhibitors; hit rate 4% among 1,500; AID 2786;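 further: Chinese hamster ovary cells used as mammalian cytotoxicity surrogate; viability measured as cellular ATP by luminescence; compound exposure lasted 48 h before reading; nearly all actives have a fitted effect of over 60% in size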
Giardia FBPA inh-2: confirmation of Giardia fructose-bisphosphate aldolase inhibitors | shares compounds with Giardia FBPA inh-1 | purified Giardia aldolase enzyme activity, qHTS | Potency, µM (doses to about 57.5 µM), for the others: at the highest dose activity change, negative = inhibition, actives largely listed as inhibitors | hit rate 5% among 1,500; further: nearly all actives have a fitted effect of over 45% in size
Rabbit FBPA inh: blocks rabbit muscle aldolase in Giardia aldolase selectivity test; shares compounds with Giardia FBPA inh-1; Rabbit muscle FBPA enzyme inhibition, selectivity counter-screen; hit rate 4% among 1,500; Potency, µM (highest dose often 57.5 µM), inactives show top-dose activity, negative = inhibition, most hits filed as inhibitors; further: nearly all actives have a fitted effect of over 60% in size
Target sequence (P00883 whole entry, looked up): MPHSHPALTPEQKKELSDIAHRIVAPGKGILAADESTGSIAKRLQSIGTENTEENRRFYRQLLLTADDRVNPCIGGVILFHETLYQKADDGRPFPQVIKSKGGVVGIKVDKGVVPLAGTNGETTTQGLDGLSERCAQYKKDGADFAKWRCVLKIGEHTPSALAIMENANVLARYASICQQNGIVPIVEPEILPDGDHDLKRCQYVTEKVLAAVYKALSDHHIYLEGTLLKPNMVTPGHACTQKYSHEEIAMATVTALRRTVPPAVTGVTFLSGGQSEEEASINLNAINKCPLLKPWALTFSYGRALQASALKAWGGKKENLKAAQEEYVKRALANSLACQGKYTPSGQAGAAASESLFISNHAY
GAPDH counter: GAPDH inhibition flagged for Giardia aldolase hits. shares compounds with Giardia FBPA inh-1. Potency, µM (titrated, usually from 57.5 µM), for the others: at the top dose activity change, negative = inhibition, usual class: inhibitors. GAPDH coupling enzyme counterscreen, biochemical, qHTS. hit rate 6% among 1,500; further: nearly all actives have a fitted effect of over 55% in size
Starred values were filed as active, the others as inactive; ? = inconclusive; · = no result given; ! = not active in a repeat; [ ] = dose if it differs, or a comment. The call rests on the fitted dose curve; in most records, active means well fitted curve in the direction sought with a large enough effect; inconclusive means small, poorly fitted or top-dose-only effect, or another doubt; inactive means no such curve, though single readings can be large; an effect the other way counts as inactive or inconclusive. Unless noted, on the % scale 0 is the no-effect control and ±100 the full control effect; potency means the concentration at half of the fitted maximal effect.

SMILES | AmpC inh detg | AmpC inh no detg | LmPK inh | AMA1-RON2 inh | Giardia FBPA inh-1 | Giardia growth | Mammalian tox | Giardia FBPA inh-2 | Rabbit FBPA inh | GAPDH counter
Cc1[nH]c2ccccc2c1C(=O)C(=O)N1CCN(c2cccc(Cl)c2)CC1 | 2% | -15% | -4% | -11% | · | · | · | · | · | ·
Brc1ccc(OCc2nc3ccccc3[nH]2)cc1 | -1% | -22% | -2% | 4% | -28% | · | · | · | · | ·
COc1ccccc1NC(=O)C(C)Sc1nnc2ccccn12 (configuration not stated) | -3% | -25% | · | -3% | · | · | · | · | · | ·
CCCCCCNC(=O)N[C@@H](Cc1ccc(O)cc1)C(=O)NCCC[C@H]1CN2C(=NC[C@H]2C)N1CC1CCC1 | 1% | 96% | 1% | -3% | 4% | · | · | · | · | ·
N#CCCn1cnc2c(=S)nc[nH]c21 | 2% | -4% | -4% | 9% | 14µM* | -26% | -2% | 8% | 7% | -13%
Nc1cc2nc3ccccc3oc-2cc1=O | -3% | -43% | -2% | -3% | 18µM* | -5%[10.4 µM] | -14% | ? | -23% | ?
COc1ccc(S(=O)(=O)N2CCCCCC2)cc1NC(=O)Cc1n[nH]c(=O)c2ccccc12 | -11% | -15% | · | 16% | · | · | · | · | · | ·
Cc1cn2c(=O)cc(COC(=O)c3ccc(NC(=O)c4ccc(C(C)(C)C)cc4)cc3)nc2s1 | -4% | · | · | · | · | · | · | · | · | ·
COc1cccc(OCc2nc3ccccc3[nH]2)c1 | -13% | -19% | -12% | 9% | -3% | · | · | · | · | ·
O=C(O)c1cc2ncc(CCO)cn2n1 | 0% | -18% | 0% | -9% | 16µM* | -16% | -2% | 8% | 5% | 5%
Cn1c(SCC(=O)c2ccccc2)nnc1-c1cnccn1 | -11% | -17% | -10% | 0% | 20µM* | 17% | -4% | 8% | 2% | 6%
O=c1cc(-c2ccccc2Cl)oc2c([N+](=O)[O-])ccc(O)c12 | · | · | · | · | -1%[89.2 µM] | · | · | · | · | ·
COc1ccc(OCc2cc(C(=O)N(C)C(C)c3ccon3)no2)c(Cl)c1 (configuration not stated) | 4% | 39% | -13% | 6% | · | · | · | · | · | ·
O=C(c1ccc(Br)cc1)c1cc2ccc(O)cc2oc1=O | 2% | -34% | -1% | -5% | 1% | · | · | · | · | ·
O=C1NC(=O)C(c2ccccc2[N+](=O)[O-])=C1Nc1ccc(O)c(Cl)c1 | -8% | -42% | 1% | -20% | 25µM*! | -16% | -4% | ? | ? | -19%
CCOC(=O)c1ccc(N2CSC3=C(C#N)C(c4cccs4)CC(=O)N3C2)cc1 (configuration not stated) | -15% | -30% | 2% | 33% | 20µM* | 25% | -18% | -13% | -23% | -7%
Nc1ncnc(Sc2ncccn2)c1[N+](=O)[O-] | -6% | 1%[2.29 µM] | 2% | 88% | 18µM* | 5%[10.4 µM] | ? | 4% | -2% | 18%
Cc1ccc(C)c(OCCOCCN2CC(C)OC(C)C2)c1C (configuration not stated) | 1% | 61% | -2% | -14% | 18µM* | -2%[10.4 µM] | -1% | 6% | 5% | 0%
Cc1cc(C)c2c(=O)n(CC(=O)Nc3ccc(Cl)cc3)sc2n1 | -13% | ? | -22% | 16% | -26% | · | · | · | · | ·
CCOC(=O)c1[nH]cnc1C(=O)O | 8% | -10% | 1% | 17% | 18µM* | 21% | 5% | 5% | 1% | 4%
O=C1NC(=O)N(c2ccccc2)C(=O)/C1=C\c1ccc([N+](=O)[O-])o1 | 6% | -31% | -17% | · | 20µM* | -22% | 7% | -26% | -25% | -19%
CC1=CC(=O)c2ccccc2C1=O | ? | -22% | 2% | -14% | ? | -8%[38.3 µM] | -14% | ? | ? | ?
CCOC(=O)c1[nH]c2c(c1Cc1ccccc1)C(=O)CC(c1ccc(OC)cc1)C2 (configuration not stated) | -11% | · | · | · | · | · | · | · | · | ·
CCc1nnc(N/N=C/c2cc(C)c(C)cc2C)n1N | ? | -10% | -2% | 33% | 13µM* | 17% | -4% | -24% | -8% | -5%
S=c1[nH]nc(Cc2ccccc2)n1-c1ccccc1 | 0% | -19% | ? | 33% | 3% | · | · | · | · | ·
SMILES | AmpC inh detg | AmpC inh no detg | LmPK inh | AMA1-RON2 inh | Giardia FBPA inh-1 | Giardia growth | Mammalian tox | Giardia FBPA inh-2 | Rabbit FBPA inh | GAPDH counter
N#CC1(NC(=O)CSc2nnc(Nc3ccccc3F)s2)CCCC1 | -7% | -28% | · | 6%[11.6 µM] | · | · | · | · | · | ·
O=C(Cc1ccc(NC(=O)C2CCN(C(=O)C3CC3)CC2)cc1)Nc1cccc(C(=O)N2CCCC2)c1 | · | · | · | 7% | · | · | · | · | · | ·
CC1CN(CCOCCOc2ccccc2-c2ccccc2)CC(C)O1 (configuration not stated) | -10% | 109% | 5% | 14µM* | 11µM* | -8%[10.4 µM] | -1% | 1% | 1% | 10%
COc1ccccc1OCC#CCN1CCOCC1 | 1% | -12%[2.29 µM] | 0% | -23% | 11µM* | 5%[10.4 µM] | 0% | 1% | 2% | 14%
CCN(CC)c1ccc(N=C2C(=O)Nc3ccccc32)cc1 | -4% | -8% | ? | ? | -16% | -2%[38.3 µM] | -21% | 0.26µM* | ? | 0.73µM*
CCCNC(=O)C1(C)CCCN(C(=O)c2c(F)ccc(C)c2F)C1 (configuration not stated) | · | · | · | -7% | · | · | · | · | · | ·
COC(=O)c1cccnc1SCc1ccccc1 | -13% | -16% | -5% | 21% | -4% | · | · | · | · | ·
Cc1cc(NC(=O)CSc2ncnc3sccc23)no1 | ? | -15% | -8% | -4% | 5% | · | · | · | · | ·
Cc1ccc(-c2nc(C)c(CCNS(=O)(=O)c3ccccc3F)s2)cc1 | 3% | · | · | · | · | · | · | · | · | ·
COc1ccc(CCNC(=O)CCc2c(C)c3cc4c(C)coc4cc3oc2=O)cc1 | 14% | · | · | · | · | · | · | · | · | ·
Cc1ccc(S(=O)(=O)N2CCN(C(=O)CSc3nnc(C)c(=O)[nH]3)CC2)cc1 | ? | -23% | 18% | -14% | 28µM* | ? | 5% | 6% | 14% | 22%
